Inconclusive results are not listed. Active and inactive are the calls of the source. Unless noted, the call rests on the fitted dose curve; in most records, active means well fitted curve in the direction sought with a large enough effect; inconclusive means small, poorly fitted or top-dose-only effect, or another doubt; inactive means no such curve, though single readings can be large; an effect the other way counts as inactive or inconclusive.

Experiment [1] can be described thus: Confirmation and Secondary Assay for Modulators of Hemoglobin Beta Chain Splicing at IVS2 654 locus (AID 910).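 Further: HeLa cells stably carrying EGFP split by mutant beta-globin IVS2-654 intron; per-well total GFP intensity by laser scanning cytometry after 2-day treatment; % of control where 0% means no effect.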 The gist of the method: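 Readout: per-well total peak green fluorescence (488 nm ex, 500–520 nm em) from objects 5–250 µm, reflecting correct splicing of an EGFP-654 reporter. Compounds were applied for 2 days at 37 °C to overnight-plated HeLa EGFP-654 cells; controls were DMSO and 500 nM IVS2-654 PNA.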

Experiment [2] is described as follows: Confirmation and Secondary Assay for Modulators of Hemoglobin Beta Chain Splicing at IVS2 705 locus (AID 930).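 Further: HeLa cells stably expressing the EGFP-705 splicing reporter; GFP fluorescence per well restored by corrected splicing of the IVS2-705 intron in EGFP; % of control where 0% means no effect.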 In short, it runs like this: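 Per-well GFP, captured at 1 x 8 µm resolution with 488 nm excitation, served as the read-out for HeLa EGFP-705 cells incubated 2 days with test compound versus DMSO.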
Experiment [3] can be described thus: qHTS Assay for Lipid Storage Modulators (AID 1519; calls by dose curve; on activity change, negative = inhibition: on the % scale 0 is the no-effect control and ±100 the full control effect). The conditions noted are these: Drosophila S3 cells, BODIPY lipid droplet/cell ratio, laser cytometry, cells loaded with oleic acid; for activity change, negative = inhibition: at 57.5 µM (top of the series). In short, it runs like this: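 Cells seeded at 5,000 per well were treated with compounds over a concentration series and loaded with oleic acid (400 uM, as added). Lipid droplet fluorescence (488 nm excitation, 500-530 nm channel) was read by laser-scanning cytometry and normalized to 20 uM Triacsin C.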
On the technique in general: In qHTS, concentration-response curves come from the screen itself.

For experiment [4], the target named is Ubiquitin carboxyl-terminal hydrolase 1 (Homo sapiens) (UniProt O94782). The experiment can be described thus: Inhibitors of USP1/UAF1: Pilot qHTS (AID 504865).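 Further: rhodamine fluorescence freed from ubiquitin-rhodamine substrate followed over time; top concentration of the series differs between compounds; on the % scale 0 is the no-effect control and ±100 the full control effect; nearly all actives have a fitted effect of over 35% in size.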 In short, it runs like this: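 USP1/UAF1 complex at 1 nM preincubated 15 min at room temperature with compound, then Ub-Rho substrate added at 150 nM final. Fluorescence (480/540 nm) read kinetically in 50 mM HEPES pH 7.8, 0.5 mM EDTA, 1 mM TCEP, 0.1 mg/ml BSA, 0.01% Tween-20.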

The mark [5] stands for this setting: measured here: cell count channel max response.
[6] abbreviates: measured here: lipid channel max response.

Ubiquitin carboxyl-terminal hydrolase 1 (Homo sapiens), sequence (O94782 whole entry, looked up): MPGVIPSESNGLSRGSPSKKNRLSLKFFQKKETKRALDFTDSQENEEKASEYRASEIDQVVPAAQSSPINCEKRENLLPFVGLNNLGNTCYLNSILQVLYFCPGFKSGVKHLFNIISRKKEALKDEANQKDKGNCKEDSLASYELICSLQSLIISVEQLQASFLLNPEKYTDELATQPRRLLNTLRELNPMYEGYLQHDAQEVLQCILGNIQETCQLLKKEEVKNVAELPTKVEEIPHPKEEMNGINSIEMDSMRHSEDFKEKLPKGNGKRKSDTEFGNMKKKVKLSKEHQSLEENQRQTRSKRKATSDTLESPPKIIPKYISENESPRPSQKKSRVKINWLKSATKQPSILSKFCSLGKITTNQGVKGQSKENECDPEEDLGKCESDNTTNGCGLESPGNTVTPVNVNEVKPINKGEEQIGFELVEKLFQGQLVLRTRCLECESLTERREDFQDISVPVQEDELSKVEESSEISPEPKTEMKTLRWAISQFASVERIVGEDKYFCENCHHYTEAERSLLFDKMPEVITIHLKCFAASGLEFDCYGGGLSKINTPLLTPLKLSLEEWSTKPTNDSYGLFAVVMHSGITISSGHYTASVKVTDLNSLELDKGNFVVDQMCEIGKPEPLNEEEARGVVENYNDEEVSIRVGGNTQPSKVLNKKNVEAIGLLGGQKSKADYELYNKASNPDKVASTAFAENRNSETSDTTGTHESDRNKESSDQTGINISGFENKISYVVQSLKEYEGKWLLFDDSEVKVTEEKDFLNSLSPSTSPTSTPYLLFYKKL

Turning to `CC1(C)CCC2(C(=O)O)CC[C@]3(C)C(=CCC4[C@]5(C)CCC(O)C(C)(C)C5C(O)C[C@]43C)C2C1` (stereo partly specified), the Potency entry in experiment [1], in experiment [2] and in experiment [4] was “inactive” throughout. In experiment [3], the activity change, negative = inhibition is 10.3% (inactive). In addition, the max response in experiment [3] (setting [5]) worked out at 9.57%; in experiment [3] (setting [6]) it was 24.8%.

`COc1cc(C(=O)OC2CC[C@]3(C)C4CCC5[C@]6(O)CC(O)[C@]7(O)C(CN8CC(C)CCC8[C@]7(C)O)[C@]6(O)C[C@@]53O[C@]24O)cc(OC)c1OC` (stereo partly specified): the Potency result in experiment [1], in experiment [2] and in experiment [4] was “inactive” throughout. The activity change, negative = inhibition in experiment [3] was 4.04% (inactive). The max response in experiment [3] (setting [5]) is 17.4%; in experiment [3] (setting [6]), 24.2%.

`O=C(O)CCC(=O)OC[C@@H](NC(=O)C(Cl)Cl)C(O)c1ccc([N+](=O)[O-])cc1` (stereo partly specified): the Potency entry in experiment [1], in experiment [2] and in experiment [4] was “inactive” each time. Further, the activity change, negative = inhibition in experiment [3] was 7.24% (inactive). The max response in experiment [3] (setting [5]) turned out to be 16.6%; in experiment [3] (setting [6]), 25.2%.

Take `COC1C=CC23c4cc5c(cc4CN(CC2O)C3C1)OCO5` (stereo unspecified): the Potency entry in experiment [1], in experiment [2] and in experiment [4] was “inactive” throughout. The activity change, negative = inhibition in experiment [3] was -1.59% (inactive). Besides, the max response stood at 30.3% in experiment [3] (setting [5]) and 31.3% in experiment [3] (setting [6]).

`CN(C)CC/C=C1/c2ccccc2COc2ccccc21`: the Potency result in experiment [1], in experiment [2] and in experiment [4] was “inactive” each time. In experiment [3], the activity change, negative = inhibition is 0.286% (inactive). The max response in experiment [3] (setting [5]) came to 3.97%; in experiment [3] (setting [6]) it was 10.6%.

Consider `C[C@]12CCC(=O)C=C1CCC1C2C(O)C[C@]2(C)C1CC[C@]2(O)C(=O)CO` (stereo partly specified), for which the Potency result in experiment [1], in experiment [2] and in experiment [4] was “inactive” throughout. The activity change, negative = inhibition in experiment [3] is 12.8% (inactive). In addition, the max response in experiment [3] (setting [5]) is 7.87%; in experiment [3] (setting [6]) it was 21.1%.

Turning to `COC1C(O)CC(=O)OC(C)C/C=C/C=C/[C@@H](OC2CCC(N(C)C)C(C)O2)C(C)C[C@@H](CC=O)[C@@H]1O[C@H]1OC(C)[C@H](O[C@@H]2C[C@@](C)(O)C(O)C(C)O2)C(N(C)C)C1O` (stereo partly specified), the Potency entry in experiment [1], in experiment [2] and in experiment [4] was “inactive” each time. Also, in experiment [3], the activity change, negative = inhibition is 4.53% (inactive). The max response in experiment [3] (setting [5]) worked out at 15.4%; in experiment [3] (setting [6]), 26.5%.

Consider `CCC(/C=C/C(C)C1CCC2C3CCC4=CC(=O)CC[C@@]4(C)C3CC[C@@]12C)C(C)C` (stereo partly specified), for which the Potency result in experiment [1], in experiment [2] and in experiment [4] was “inactive” throughout. Further, the activity change, negative = inhibition in experiment [3] is 4.65% (inactive). Besides, the max response in experiment [3] (setting [5]) was 11.9%; in experiment [3] (setting [6]) it was 16.6%.

Turning to `NC1(C(=O)O)CCCC1`, the Potency result in experiment [1], in experiment [2] and in experiment [4] was “inactive” throughout. Moreover, in experiment [3], the activity change, negative = inhibition was -0.822% (inactive). Moreover, the max response in experiment [3] (setting [5]) turned out to be 7.47%; in experiment [3] (setting [6]), 7.88%.

Turning to `CSc1ncnc2c1ncn2C1OC(CO)C(O)C1O` (stereo unspecified), the Potency entry in experiment [1], in experiment [2] and in experiment [4] was “inactive” each time. The activity change, negative = inhibition in experiment [3] was -6.93% (inactive). Also, the max response in experiment [3] (setting [5]) was -18.3%; in experiment [3] (setting [6]), -24.7%.

For the molecule `C=C1CCC2C(CC2(C)C)C(=C)CC/C1=N/O` (stereo unspecified), the Potency result in experiment [1], in experiment [2] and in experiment [4] was “inactive” in each case. Moreover, in experiment [3], the activity change, negative = inhibition was 4.06% (inactive). For the same molecule, the max response in experiment [3] (setting [5]) is 4.09%; in experiment [3] (setting [6]), 9.2%.

In the case of `CC(=O)OCC1OC(n2cnc3c(=O)[nH]cnc32)C(OC(C)=O)C1OC(C)=O` (stereo unspecified), the Potency entry in experiment [1], in experiment [2] and in experiment [4] was “inactive” each time. In addition, the activity change, negative = inhibition in experiment [3] was 3.9% (inactive). Besides, the max response was determined as 9.07% in experiment [3] (setting [5]) and 13.2% in experiment [3] (setting [6]).

`O=C(O)CCC(=O)C(=O)O` (tested in a mixture with another compound): the Potency result in experiment [1], in experiment [2] and in experiment [4] was “inactive” throughout. In addition, in experiment [3], the activity change, negative = inhibition is 3.77% (inactive). Moreover, the max response in experiment [3] (setting [5]) was 11.4%; in experiment [3] (setting [6]), 18.6%.

For `[N-]=[N+]=Nc1nc2c(N)ncnc2n1C1OC(CO)C(O)C1O` (stereo unspecified), the Potency entry in experiment [1], in experiment [2] and in experiment [4] was “inactive” in each case. Besides, in experiment [3], the activity change, negative = inhibition is -16.2% (inactive). Besides, the max response in experiment [3] (setting [5]) came to 12.5%; in experiment [3] (setting [6]), 1.58%.

`CC(C)(C)NC[C@@H](O)COc1nsnc1N1CCOCC1`: the Potency entry in experiment [1], in experiment [2] and in experiment [4] was “inactive” in each case. Further, the activity change, negative = inhibition in experiment [3] was 13.4% (inactive). Besides, the max response was 16.2% in experiment [3] (setting [5]) and 36.5% in experiment [3] (setting [6]).

For the molecule `O=C(O)C1=CC(O)[C@@H](O)C(O)C1` (stereo partly specified), the Potency entry in experiment [1], in experiment [2] and in experiment [4] was “inactive” throughout. Further, the activity change, negative = inhibition in experiment [3] is 3.18% (inactive). Also, the max response in experiment [3] (setting [5]) turned out to be 15.5%; in experiment [3] (setting [6]), 22.2%.

Consider `COC1=CC(C)C2CC3OC(=O)CC4C(C)=C(OC)C(=O)C([C@]2(C)C1=O)[C@]34C` (stereo partly specified), for which the Potency entry in experiment [1], in experiment [2] and in experiment [4] was “inactive” throughout. In experiment [3], the activity change, negative = inhibition is 1.13% (inactive). Also, the max response was found to be 5.55% in experiment [3] (setting [5]) and 6.48% in experiment [3] (setting [6]).

On to `Cc1onc(-c2ccccc2Cl)c1C(=O)NC1C(=O)N2C1SC(C)(C)C2C(=O)O` (stereo unspecified), for which the Potency result in experiment [1], in experiment [2] and in experiment [4] was “inactive” throughout. Further, the activity change, negative = inhibition in experiment [3] was 9.93% (inactive). For the same molecule, the max response in experiment [3] (setting [5]) amounted to 11.3%; in experiment [3] (setting [6]), 24.6%.

As for `O=c1[nH]c(Cl)nc2c1ncn2C1OC(CO)C(O)C1O` (stereo unspecified), the Potency result in experiment [1], in experiment [2] and in experiment [4] was “inactive” each time. Further, the activity change, negative = inhibition in experiment [3] is 5.69% (inactive). The max response came to 2.53% in experiment [3] (setting [5]) and 10.3% in experiment [3] (setting [6]).

As for `COC(=O)C(N)CS` (stereo unspecified), the Potency entry in experiment [1], in experiment [2] and in experiment [4] was “inactive” throughout. For the same molecule, the activity change, negative = inhibition in experiment [3] was 6.93% (inactive). For the same molecule, the max response in experiment [3] (setting [5]) came to 11.1%; in experiment [3] (setting [6]), 22.7%.

Consider `CCC(=O)OCC(=O)C1(OC(=O)CC)C(C)CC2C3C(Cl)CC4=CC(=O)C=C[C@@]4(C)C3C(O)C[C@@]21C` (stereo partly specified), for which the Potency result in experiment [1], in experiment [2] and in experiment [4] was “inactive” throughout. For the same molecule, the activity change, negative = inhibition in experiment [3] is 4.4% (inactive). The max response came to 1.88% in experiment [3] (setting [5]) and 8.57% in experiment [3] (setting [6]).

With `O=c1c(O)c(-c2ccccc2)oc2cccc(O)c12`, the Potency result in experiment [1], in experiment [2] and in experiment [4] was “inactive” in each case. The activity change, negative = inhibition in experiment [3] was 9.45% (inactive). Also, the max response in experiment [3] (setting [5]) was 9.77%; in experiment [3] (setting [6]), 18.2%.

Take `CC(=O)OCC(=O)[C@@]1(O)CCC2C3CC[C@H]4CC(O)CC[C@@]4(C)C3C(=O)C[C@]21C` (stereo partly specified): the Potency entry in experiment [1], in experiment [2] and in experiment [4] was “inactive” each time. For the same molecule, the activity change, negative = inhibition in experiment [3] was 4.69% (inactive). Also, the figures for the max response in experiment [3] (setting [5]) and in experiment [3] (setting [6]) were -0.527% and 6.2%, respectively.

As for `CC1(C)OC2CC3C4CCC5=CC(=O)C=C[C@@]5(C)[C@]4(F)C(O)C[C@@]3(C)[C@]2(C(=O)CO)O1` (stereo partly specified), the Potency entry in experiment [1], in experiment [2] and in experiment [4] was “inactive” each time. Besides, the activity change, negative = inhibition in experiment [3] was -5.31% (inactive). The values for the max response in experiment [3] (setting [5]) and in experiment [3] (setting [6]) were -0.616% and -3.49%, respectively.

For the molecule `CC(C)C(C)/C=C/C(C)C1CCC2C3=CCC4CC(=O)CC[C@@]4(C)C3CC[C@]21C` (stereo partly specified), the Potency entry in experiment [1], in experiment [2] and in experiment [4] was “inactive” in each case. Besides, in experiment [3], the activity change, negative = inhibition was 5.02% (inactive). Moreover, the max response in experiment [3] (setting [5]) is -0.92%; in experiment [3] (setting [6]) it was 5.16%.

Turning to `CC(C)c1c(O)c(-c2cc3c(c(C(C)C)c2O)CCC2C(C)(C)CCC[C@@]32C)cc2c1CCC1C(C)(C)CCC[C@@]21C` (stereo partly specified), the Potency result in experiment [1], in experiment [2] and in experiment [4] was “inactive” each time. For the same molecule, the activity change, negative = inhibition in experiment [3] is 8.62% (inactive). The max response in experiment [3] (setting [5]) stood at 4.25%; in experiment [3] (setting [6]) it was 16.8%.
